A selection: hits, their analogues and other compounds. The true share with any hit is near 3%.
C8 TRAIL sens = viability loss with TRAIL in NB7+C8 cells, primary screen, TRAIL sensitizer project, cell-based, ATPlite luminescence. inhibition (viability loss, TRAIL sensitization), % at 10 µM. 1% of 360,000 active. AID 624354, 2012;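 active means compounds causing at least 50% loss of cell viability in the single-dose screen, relative to plate controls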
SENP7 block = SENP7 protease inhibitors, primary screen, biochemical, luminescence, uHTS. Sentrin-specific protease 7 (Homo sapiens), Q9BQF6. inhibition, % at 5 µM. recombinant SENP7, Z-RLRGG-aminoluciferin luminescence, 40 min. AID 434973, 2010. 1.5% of 330,000 active;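 active means inhibition above about 50% at the single test dose, limit read from the data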
Target sequence (Q9BQF6 706-1050 limits assumed): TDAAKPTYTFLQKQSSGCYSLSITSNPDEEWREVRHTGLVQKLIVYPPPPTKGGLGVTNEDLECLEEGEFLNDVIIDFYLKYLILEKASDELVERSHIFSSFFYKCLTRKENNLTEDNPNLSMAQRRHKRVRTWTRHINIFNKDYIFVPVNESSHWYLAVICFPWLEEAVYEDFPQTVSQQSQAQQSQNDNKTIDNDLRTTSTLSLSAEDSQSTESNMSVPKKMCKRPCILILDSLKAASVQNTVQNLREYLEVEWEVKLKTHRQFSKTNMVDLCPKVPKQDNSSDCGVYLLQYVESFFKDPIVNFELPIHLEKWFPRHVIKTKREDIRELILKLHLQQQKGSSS
SENP6 inh = SENP6 protease inhibitors, primary screen, biochemical, luminescence, uHTS; Sentrin-specific protease 6 (Homo sapiens), Q9GZR1; Recombinant SENP6 catalytic domain, aminoluciferin luminescence; inhibition, % at 10 µM; 1.8% of 330,000 active; AID 2599, 2010;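 active means inhibition above about 50% at the single tested dose, limit read from the data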
PPC-1+TRAIL kill = compounds killing PPC-1 cancer cells with TRAIL present, primary screen, TRAIL potentiator project, ATPLite luminescence, uHTS | cell killing (% activity), % at 4 µM or 5 µM | 0.41% of 220,000 active | AID 1443, 2008 | PPC-1 cells + TRAIL, ATPLite viability luminescence;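 active means cell killing above 50% in the first pass at 4 µM, then a duplicate retest at 5 µM averaging 50% or more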
SENP8 block-1 = human SENP8 protease inhibitors, primary screen, biochemical, fluorescence, Nedd8 protein substrate, uHTS. 0.64% of 360,000 active. recombinant SENP8. Sentrin-specific protease 8 (Homo sapiens), Q96LD8. inhibition, % at 20 µM; in the data active means inhibition mostly above about 40%, no sharp cut-off; inactive means mostly below about 27%
Target sequence (Q96LD8 whole entry, looked up): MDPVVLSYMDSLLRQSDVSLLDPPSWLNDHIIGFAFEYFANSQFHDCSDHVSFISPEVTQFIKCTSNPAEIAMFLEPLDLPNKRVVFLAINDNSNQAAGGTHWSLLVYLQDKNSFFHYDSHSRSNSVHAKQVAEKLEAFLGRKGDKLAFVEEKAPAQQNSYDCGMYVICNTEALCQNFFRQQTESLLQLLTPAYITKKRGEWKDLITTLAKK
SENP8 block-2 = SENP8 protease inhibitors, primary screen, biochemical, luminescence | AID 2540, 2010 | purified SENP8, Z-RLRGG-aminoluciferin cleavage | 1.2% of 330,000 active | inhibition, % at 10 µM; in the data active means inhibition above about 50%
Each line names hits and unclear results; the compound was inactive in the other large screens.

Cc1ccc(C(=O)Nc2ccccc2N2CCCC2)s1	none (no result: PPC-1+TRAIL kill)
Cc1cc(C(=O)CSc2nc3ccccc3[nH]2)c(C)n1CC1CCCO1 (stereo unspecified)	C8 TRAIL sens 76
Nc1ncnc2c1ncn2[C@@H]1O[C@H](C(=O)N[C@H]2c3ccccc3C[C@H]2O)[C@@H](O)[C@H]1O	none (no result: SENP7 block, SENP6 inh, PPC-1+TRAIL kill, SENP8 block-2)
COc1ccc(Nc2ccc(C(F)(F)F)cc2[N+](=O)[O-])cn1	none (no result: PPC-1+TRAIL kill)
Cc1ccn2cc(C(=O)Nc3ccc4c(c3)OCCO4)nc2c1	C8 TRAIL sens 62
Cc1cc(C)c(NC(=O)CSCc2c(C)noc2C)c(Cl)c1	none (no result: PPC-1+TRAIL kill)
O=[N+]([O-])c1ccccc1NCCNc1ncc(C(F)(F)F)cc1Cl	none
CCc1ccc(S(=O)(=O)/N=C2\C=C(Nc3cccc(C(=O)O)c3)C(=O)c3ccccc32)cc1	SENP6 inh 92, SENP8 block-1 70, SENP8 block-2 95 (no result: PPC-1+TRAIL kill)
CC(=O)OC1CC2(C)C(CCC2(O)C(C)=O)C2CCC3C(Cl)C(=O)CCC3(C)C12 (stereo unspecified)	none (no result: SENP7 block, SENP6 inh, PPC-1+TRAIL kill, SENP8 block-2)
O=C(NCCN1CCN(c2ccccc2)CC1)c1cccn2c(=O)c3ccccc3nc12	none
CC1CCN(C(=O)C2CCN(S(=O)(=O)c3ccc(-n4cnnn4)cc3)CC2)CC1	none (no result: PPC-1+TRAIL kill)
Cc1ccc(C2=NS(=O)(=O)N(C)C(C(=O)NCc3cccs3)=C2)cc1	C8 TRAIL sens 56 (no result: PPC-1+TRAIL kill)
CCOC(=O)CNc1nc(C(C)(C)C)nc2c1nnn2Cc1ccccc1	none (no result: PPC-1+TRAIL kill)
Cn1cnc(Sc2ncnc3nc[nH]c23)c1[N+](=O)[O-]	C8 TRAIL sens 62
[O-][N+]1=c2ccc(Nc3ccccc3)cc2=NC12CCCCC2	C8 TRAIL sens 69, SENP8 block-1 86 (no result: SENP7 block, SENP6 inh, SENP8 block-2)
CC(=O)N1CCN(c2ccc([N+](=O)[O-])c(NCc3cccnc3)c2)CC1	none
CCc1ccc([C@H]2[C@@H]3C(=O)C[C@@H]4C(=O)N(c5ccccc5)C(=O)[C@@H]4[C@@H]3CN2S(=O)(=O)c2ccc(C)cc2)cc1	C8 TRAIL sens 86 (no result: SENP7 block, SENP6 inh, PPC-1+TRAIL kill, SENP8 block-2)
O=C(Nc1ncccc1Cl)c1ccc2c(c1)OCCO2	none
O=C(Nc1cnc2ccccc2c1)c1ccco1	SENP7 block 70.4, SENP6 inh 70.3
Cc1ccc(C(=O)NCCCNC(=O)Cc2ccccc2)cn1	none (no result: PPC-1+TRAIL kill)
O=C(CCN1C(=O)/C(=C\C=C\c2ccccc2)SC1=S)Nc1ccc(C(=O)O)cc1	SENP6 inh 59.4, SENP8 block-2 59.9 (no result: PPC-1+TRAIL kill)
CN(C)c1ccc(Cc2ccc(N(C)C)cc2)cc1	SENP8 block-1 30 (no result: SENP7 block, SENP6 inh, PPC-1+TRAIL kill, SENP8 block-2)
Cc1cc(C)c(OCC(=O)NCC2COc3ccccc3O2)c(C)c1 (stereo unspecified)	none (no result: PPC-1+TRAIL kill)
CCn1c2ccccc2nc2cc3c(cc21)c(Cl)c(=O)c1ccccc13	C8 TRAIL sens 79, SENP8 block-1 81 (no result: SENP7 block, SENP6 inh, PPC-1+TRAIL kill, SENP8 block-2)
O=C(N/N=C1\CCc2ccccc21)c1ccccc1O	C8 TRAIL sens 63, SENP7 block 78, SENP6 inh 71, PPC-1+TRAIL kill 54, SENP8 block-2 58
COc1ccc(SCC(=O)Nc2ccccc2Cl)cc1	none
COC1=C(C)C(=O)C2=C(C1=O)C1C3CC4=C(C(=O)C(OC)=C(C)C4=O)C(CNC(=O)C(C)=O)N3C(C#N)C(C2)N1C (stereo unspecified)	C8 TRAIL sens 86, SENP8 block-1 55 (no result: SENP7 block, SENP6 inh, PPC-1+TRAIL kill, SENP8 block-2)
COc1ccccc1NC(=O)COC(=O)c1ccc(N2CCCC2=O)cc1	none (no result: PPC-1+TRAIL kill)
Cc1ccccc1Nc1nn2c(=O)c3ccccc3nc2s1	C8 TRAIL sens 49.9
CC1=C(C(=O)N2CCCCCC2)CC(CC(=O)NCCc2ccccn2)C(=O)N1CCC1=CCCCC1 (stereo unspecified)	none (no result: SENP7 block, SENP6 inh, PPC-1+TRAIL kill, SENP8 block-2)
O=C(CSc1nnc(SCc2ccccc2)s1)N/N=C/c1c(Cl)cccc1Cl	none
Cc1noc(/C=C/Nc2ccc(F)cc2F)c1[N+](=O)[O-]	SENP7 block 97.2, SENP6 inh 87.0, SENP8 block-2 83.8
CNC(=S)Nc1cccc(S(=O)(=O)NCc2ccco2)c1	none (no result: PPC-1+TRAIL kill)
Cc1ccc(C)c(NC(=O)Nn2cnnc2)c1	none (no result: PPC-1+TRAIL kill)
O=C1C(NS(=O)(=O)c2cccs2)=C(N2CCN(c3ccccc3)CC2)C(=O)c2ccccc21	SENP8 block-1 69
CCCCN(C(=O)c1nn(C)c(=O)c2ccccc12)c1c(N)n(CC(C)C)c(=O)[nH]c1=O	none (no result: PPC-1+TRAIL kill)
CN(NC(=O)c1cccc(Cl)c1)c1nc(-c2ccccc2)nnc1C(F)(F)F	C8 TRAIL sens 53
Cn1nccc1C(=O)Oc1cccc(/C=N/NC(=O)c2ccccc2O)c1	C8 TRAIL sens 53.0
CCCc1ccc(-c2cc(C(=O)NC3=NCCS3)c3ccccc3n2)cc1	C8 TRAIL sens 71.7, PPC-1+TRAIL kill 53.6
O=C(Nc1nc2cc3c(cc2s1)OCCO3)c1cccs1	C8 TRAIL sens 63, SENP7 block 98, SENP6 inh 96, SENP8 block-2 94
CCOC(=O)c1[nH]c(C)c(C(=O)c2ccc(C)cc2)c1C	none
Cc1cc2ccccn2c1C(=O)c1ccc(Cl)cc1	none
CCC(C)c1ccc(NC(=O)C2=CC=CN3CCS(=O)(=O)N=C23)cc1 (stereo unspecified)	none (no result: PPC-1+TRAIL kill)
CCN(CC(=O)NCc1cccs1)C(=O)COc1ccc(C(C)=O)cc1	none (no result: PPC-1+TRAIL kill)
CC(=O)Nc1ccc(S(=O)(=O)N[C@@H](C)C(=O)N2CCN(C/C=C/c3ccccc3)CC2)cc1	none (no result: PPC-1+TRAIL kill)
Cc1cc2ccccn2c1C(=S)NC(=O)c1ccccc1	none
CC(C)c1ccc(NC(=S)Nc2cccc3ccccc23)cc1	none (no result: PPC-1+TRAIL kill)
O=C(NCCN1CCC(n2c(=O)[nH]c3ccccc32)CC1)c1cccs1	none (no result: SENP7 block, SENP6 inh, PPC-1+TRAIL kill, SENP8 block-2)
Cc1cc2ccccn2c1C(=O)c1ccc(N/N=C/c2ccc(C(=O)O)cc2)c([N+](=O)[O-])c1	SENP8 block-1 66 (no result: SENP7 block, SENP6 inh, SENP8 block-2)
CCCCCCN1C(=O)CC(NC(=O)OCC2c3ccccc3-c3ccccc32)C/C=C\C1C(C)C (stereo unspecified)	none (no result: SENP6 inh, PPC-1+TRAIL kill, SENP8 block-2)
COc1ccc(-c2cc(C(=O)N3CCN(c4ccccc4O)CC3)c3ccccc3n2)cc1	C8 TRAIL sens 63.3 (no result: PPC-1+TRAIL kill)
COc1ccc(CCN2C(=O)COc3ccccc3C2C(=O)Nc2c(C)cccc2C)cc1OC (stereo unspecified)	none (no result: SENP7 block, SENP6 inh, PPC-1+TRAIL kill, SENP8 block-2)
COc1ccccc1NC(=O)Nc1ccc(C(=O)N2CCCCC2)cc1	SENP7 block 97, SENP6 inh 96, SENP8 block-2 91
Cc1ccc(S(=O)(=O)n2ccc3c(OCCOCCNCc4ccc(F)cc4)cccc32)cc1	C8 TRAIL sens 53 (no result: PPC-1+TRAIL kill)
O=C(CSc1cn[nH]n1)Nc1ccc(Cl)cc1Cl	none (no result: PPC-1+TRAIL kill)
Cc1cc(-c2cccs2)n[nH]1	none
O=C(Nc1ccc(-c2ccccc2)cc1)c1ccc2c(c1)S(=O)(=O)c1ccccc1C2=O	none (no result: PPC-1+TRAIL kill)
CCN(CC)CCNC(=O)c1ccc(NC(=O)COc2ccc3c(c2)CCC3)cc1	none (no result: PPC-1+TRAIL kill)
CCCCCCC[N+](CC)(CC)CCCCc1ccc(Cl)cc1	C8 TRAIL sens 56.6 (no result: PPC-1+TRAIL kill)
COc1ccc2c(c1)CCC1C2CCC2(C)C(O)C(=O)CC12 (stereo unspecified)	none (no result: SENP7 block, SENP6 inh, PPC-1+TRAIL kill, SENP8 block-2)
CCOC(=O)C1(Cc2ccccc2)CCCCCC1=O (stereo unspecified)	none (no result: SENP7 block, SENP6 inh, PPC-1+TRAIL kill, SENP8 block-2)

Assay outcomes as filed in PubChem.
